In all, about 2,300 compounds went through this assay and about 1,100 (48%) were called active. How the calls were made is not given here. So high a share suggests a set chosen from earlier hits. The list shows a part of the results. Measured potencies and affinities stand elsewhere.

The nature of the assay: S. typhi counter-screen signal inhibition – fluorescence, 4 h, counter-screen for PhoP regulon inhibitor project, dose response (AID 2384). The settings on record: S. typhi GFP reporter counter-screen; series mostly up to 150 µM; inhibition: at the top concentration. (In general: The purpose of a counterscreen is to sort out artefacts and off-target activity.)
What is called inhibition is the drop in the measured response relative to a control, in per cent. On to `O=C1c2ccccc2NC(c2cccc([N+](=O)[O-])c2)N1CCc1ccccc1` (centres undefined), for which the “inhibition” value was 24% (inactive).
For the compound `CN1C(=O)/C(=C2/C=Cc3ccccc3N2CCCS(=O)(=O)O)SC1=S`, the “inhibition” value is 37.2% (inactive).
For `CCOC(=O)c1nc(C)n(-c2cc(Cl)ccc2Cl)n1` the value was 6.17% (inactive); for `COc1ccccc1C1CN(c2ccc(F)cc2F)N=C1c1cccs1` (centres undefined), -4.35% (inactive); for `Cc1n[nH]c(=O)nc1NCCc1ccccc1`, 3.25% (inactive).
For the compound `Cc1cccc(OCCSc2nnc(-c3ccoc3C)n2C)c1`, the “inhibition” value is 17.9% (inactive).
For `CC(C)CC(=O)N1CCN(C(=O)CCC2CCCC2)CC1` the value was 10.6% (inactive).
The value for `Cc1cccc(NC(=O)C2CCCN2S(=O)(=O)c2ccc3c(c2)n(C)c(=O)c(=O)n3C)c1` (centres undefined) was 30.3% (inactive); that for `O=C(CCN1CCOCC1)Nc1ccccc1` was 12.2% (inactive); that for `Cc1cc(=O)oc2ccc(OCC(=O)N3CCC(C)CC3)cc12` was 9.4% (inactive).
The value for `O=C(Nc1ccc(Cl)cc1)N1CCCN(Cc2ccccc2F)C1` was 22.7% (inactive); that for `O=C(COc1ccc(Cl)cc1)N1CCN(C2CCCC2)CC1` was 20.5% (inactive).
Take `O=C(O)COc1ccc(F)cc1Br`: the “inhibition” value was -9.25% (inactive).
On to `O=C(/C=C/c1ccc(Cl)cc1Cl)NCc1ccncc1`, for which the “inhibition” value is 21.3% (inactive).
As for `CCCSc1nc2cc(OC)c(OC)cc2c(=N)n1CCCN1CCOCC1`, the “inhibition” value was 13.2% (inactive).
The value for `COc1ccccc1-n1nc(C(=O)NCc2ccco2)c2ccccc2c1=O` was -0.37% (inactive).
The value for `COc1ccccc1Nc1nc(Cl)c(C=O)s1` was 28.1% (inactive); that for `CC(C)(C)c1ccc(NC(=O)NCc2ccco2)cc1` was -4.75% (inactive).
The value for `CC(C)(C)c1nc(SCC(=O)NCc2ccco2)c2ccccc2n1` was -21.9% (inactive); that for `CCOC(=O)c1cc(-c2ccncc2)nc2c1c(C)nn2-c1ccccn1` was -11.7% (inactive); that for `COc1cc(C(c2nnnn2C2CCCC2)N2CCN(C)CC2)cc(OC)c1OC` (centres undefined) was -10.6% (inactive).
As to `COc1ccc(N=CC2=C(Nc3ccc(OC)cc3)c3c(C)nn(-c4ccccn4)c3CC2)cc1`, the “inhibition” value was 19.6% (inactive).
The value for `Cc1cc(C)nc(SCC(=O)Nc2sc3c(c2C#N)CCC(C)C3)n1` (centres undefined) was 20.4% (inactive); that for `O=C(CSc1ncc(-c2ccc(F)cc2)[nH]1)NCc1ccco1` was -28.9% (inactive); that for `O=C(CSc1nc2c(c(=O)n1-c1ccc(F)cc1)SCC2)NCc1ccco1` was -2.97% (inactive).
For `Oc1ccccc1N=Cc1c(O)ccc2oc3c(c12)CCCC3`, the “inhibition” value is 7.25% (inactive).
For `CCCCOc1ccc(C2=NNC(=O)CC2)cc1` the value was 23.2% (inactive).
On to `Cc1ccc(C(=O)Nc2ccc3c(c2)ncn3C)cc1`, for which the “inhibition” value was 18.6% (inactive).
The value for `Cc1c(C(=O)Nc2ccncc2)sc2nc(-c3ccc(F)cc3)cn12` was -1.91% (inactive); that for `Cc1cc(C)c([C@@H]2C[C@H]3CN(C4CCCC4)C(=O)[C@]34CCCN24)c(-n2cccn2)c1` was 2.81% (inactive); that for `O=C(Oc1ccc[nH]c1=O)c1cc([N+](=O)[O-])cc([N+](=O)[O-])c1` was 37% (inactive).
For `Cc1ccc(C)c2[nH]c(=O)c(CN(Cc3cccnc3)C(=S)NCc3ccco3)cc12` the value was -7.36% (inactive); for `C#CCOCCOCCOCCNc1nc(N2CCN(C(=O)CCCCCCCCCCNC(=O)[C@H](CO)n3cc(CCCSC)nn3)CC2)nc(N2CCN(C(=O)CCCCCCCCCCNC(=O)[C@H](CCCN=C(N)N)n3cc(C[C@@H](C)CC)nn3)CC2)n1`, -11.9% (inactive); for `C#CCOCCOCCOCCNc1nc(N2CCN(C(=O)CCCCCCCCCCNC(=O)Cn3cc(C[C@@H](C)O)nn3)CC2)nc(N2CCN(C(=O)CCCCCCCCCCNC(=O)[C@H](CCCN=C(N)N)n3cc(C[C@@H](C)CC)nn3)CC2)n1`, 7.83% (inactive).
For `C#CCOCCOCCOCCNc1nc(N2CCN(C(=O)CCCCCCCCCCNC(=O)[C@H](CCCCN)n3cc(C[C@@H](C)CC)nn3)CC2)nc(N2CCN(C(=O)CCCCCCCCCCNC(=O)[C@@H]([C@H](C)O)n3cc(C)nn3)CC2)n1` the value was 9.45% (inactive).
In the case of `CCN(CC)CCCNC(=O)c1c(O)c2c([nH]c1=O)CCCC2`, the “inhibition” value is 1.16% (inactive).
For `COc1cc(C(=O)Nc2ccc3c(c2)OCCO3)ccc1OC(C)C` the value was 2.98% (inactive); for `Cc1ccc(S(=O)(=O)N2CCOCC2)cc1NC(=O)CSc1nc(N)cc(=O)[nH]1`, -11% (inactive); for `C[C@@H](CO)NC(=O)c1ccc2c3n(nc2c1)-c1ccc(Cl)cc1CO3`, -3.51% (inactive).
For `Cc1nc2nc(COc3ccccc3)nn2c(C)c1Cl` the value was 14.8% (inactive).
The value for `CC(C)C(=O)Nc1ccccc1-c1nc2ccccc2[nH]c1=O` was 4.85% (inactive); that for `CCc1nnc(NS(=O)(=O)c2ccc(NC(=S)NC(=O)/C=C/c3ccc(C(C)C)cc3)cc2)s1` was 39.2% (inactive).
Turning to `O=C(/C=C/c1ccccc1)OCc1cnc(Cl)s1`, the “inhibition” value is -16.4% (inactive).
For `O=C(/C=C/c1ccccc1)NC(=S)N1CCSCC1` the value was -4.32% (inactive).
The value for `COc1ccccc1-n1c(SCC(=O)O)nnc1-c1ccc(S(=O)(=O)N2CCCCC2)cc1` was 16.1% (inactive); that for `O=C(CCSCc1ccccc1F)NCc1cccs1` was 6.35% (inactive).
On to `Nc1cc(N2CCOCC2)c(Cl)cc1[N+](=O)[O-]`, for which the “inhibition” value was -13% (inactive).
For `O=C(NC1CC1)C1CCN(C2CCN(C(=O)Cc3ccc(F)cc3)CC2)CC1` the value was -14.2% (inactive); for `CCCC(=O)N1CCN(c2ccc(NC(=S)NC(=O)c3cccc(C)c3)cc2)CC1`, -4.38% (inactive); for `O=C(NNC(=O)c1cccs1)c1ccc2ccccc2c1`, 27.6% (inactive).
For `COc1ccc(-c2noc(CCC(=O)Nc3cccc(C)c3)n2)cc1` the value was 13.1% (inactive); for `COc1cc(C(=O)NC(=S)Nc2cccc3nc(C)ccc23)cc(OC)c1OC`, 36.5% (inactive); for `COC(=O)c1ccc(NC(=S)NNC(=O)c2ccccc2)cc1`, 20.3% (inactive).
Consider `Cc1ccc(NC(=O)C(=O)NNC(=O)c2cccs2)cc1`, for which the inhibition was 26.1% [at 2.34 µM] (inactive).
For `CC1(C)CC(=O)C(C(=O)/C=C/NCCc2ccccc2)C(=O)C1` the value was 20.5% (inactive); for `Cc1ccc(-c2cc(N)nc(-c3ccccc3)c2)cc1`, 33% (inactive); for `O=C(O)c1ccc(NC2=C(Cl)C(=O)c3ccccc3C2=O)cc1`, -19.2% (inactive).
For `O=C1C(SCCO)=C(SCCO)C(=O)c2ccccc21` the value was 24.9% (inactive).
For `CC(C)C(NS(=O)(=O)c1cccc2nsnc12)C(=O)N1CCn2c1nc1ccccc12` (centres undefined) the value was 20.8% (inactive); for `COc1cccc(N2CCN(C(=S)NCc3ccco3)CC2)c1`, -37.1% (inactive); for `COc1ccc(Nc2nc(-c3ccccc3)nc3ccccc23)cc1S(=O)(=O)N1CCOCC1`, -6.61% (inactive).
For `C=CCn1c(O)c(N=NC(=O)c2cccnc2)c2cc(Br)ccc21`, the “inhibition” value is -3.27% (inactive).
On to `COc1cccc(C(=O)CC(=O)C(=O)Nc2cc(OC)c(OC)c(OC)c2)c1`, for which the “inhibition” value is 11.7% (inactive).
For `Cc1cc(C)cc(N(C(=O)CNC(=O)c2cccs2)C(C(=O)NC2CCCC2)c2cccnc2)c1` (centres undefined) the value was 16.6% (inactive); for `CCc1c(C)nc2cc(-c3cc(OC)cc(OC)c3)nn2c1N1CCCC1`, 12.4% (inactive); for `CCN1CCc2c(C#N)c(NCc3ccccc3)nc(NCCO)c2C1`, 10.4% (inactive).
`Cc1[nH]nc2c1C(C1CC=CCC1)C(C#N)=C(N)O2` (centres undefined): the “inhibition” value is -21.3% (inactive).
Consider `C#CC(=O)N(c1cccc(OC)c1)C(C(=O)NC1CCCC1)c1cccs1` (centres undefined), for which the “inhibition” value is -6.44% (inactive).
For the compound `COc1ccc(CCC(=O)NCc2cn3ccccc3n2)cc1`, the “inhibition” value was -5.49% (inactive).
The value for `O=C(CCCc1ccccc1)Nc1cccnc1` was 8.17% (inactive).
For `CCOCCCNC(=O)C(c1ccc(OC)cc1)N(Cc1cccs1)C(=O)c1ccccn1` (centres undefined) the value was -14% (inactive).
For `COc1ccc(-c2nc3ccc(C(=O)NCC(OC)OC)cc3nc2-c2ccc(OC)cc2)cc1` the value was -2.98% (inactive); for `COCCCNC(=O)c1cc(OC)c(OC)c(OC)c1`, -18.1% (inactive).
As to `S=C(Nc1ccccc1Cl)N(Cc1ccccc1)Cc1ccccn1`, the “inhibition” value is -17% (inactive).
Consider `O=c1c2ccccc2ncn1Cc1ccc(Cl)cc1`, for which the “inhibition” value is 5.03% (inactive).
As for `CCOC(=O)CSc1nnc2c(n1)C1(C)CCC2C1(C)C` (centres undefined), the “inhibition” value is 0.17% (inactive).
As for `O=C(O)/C=C/c1cn(-c2ccccc2)nc1-c1cc2ccccc2oc1=O`, the “inhibition” value is -6.24% (inactive).
The value for `Cc1cccc(OCC(=O)NNc2c3ccccc3nc3ccccc23)c1` was 8.34% (inactive); that for `Cc1ccc(OCC(=O)N2CCN(S(C)(=O)=O)CC2)cc1` was 13.9% (inactive); that for `CCC(C)(C)NC(=O)COc1ccc(C(=O)c2ccccc2)cc1` was 3.67% (inactive).
The value for `CCOc1ccc(NC(=O)CN(C)S(=O)(=O)c2cccs2)cc1` was 14.8% (inactive).
For `COc1ccc(Cl)cc1S(=O)(=O)N1CCN(C(=O)c2ccco2)CC1` the value was 20.3% (inactive); for `CCOC(=O)c1ccc(S(=O)(=O)N2CCN(CCC#N)CC2)cc1`, -7.98% (inactive).
As to `CCOC(=O)N1CCN(C(=S)NC(=O)c2ccc(Br)cc2)CC1`, the “inhibition” value was 6.72% (inactive).
For `CCOC(=O)N1CCN(CC(=O)Nc2ccc(F)cc2F)CC1` the value was 4.71% (inactive); for `COc1ccc(N(CCCN2C(=O)c3cccc4cccc(c34)C2=O)C(=O)c2cccnc2)cc1`, 7.69% (inactive).
For `C/C(=N\NC(=O)COc1ccccc1[N+](=O)[O-])c1cccs1` the value was 4.14% (inactive); for `O=C(Cn1c(=O)oc2cc(S(=O)(=O)N3CCCC3)ccc21)N1CCN(c2ccccc2F)CC1`, -19.8% (inactive).
`CCn1cc(C(=O)O)c(=O)c2cc(F)c(N3CCN(C(=S)NC(=O)c4ccccc4F)CC3)cc21`: the “inhibition” value is 7.79% (inactive).
For `CC1CCCN(C(=O)Cn2c(=O)oc3cc(S(=O)(=O)N4CCCCC4)ccc32)C1` (centres undefined) the value was -8.49% (inactive).
On to `CCN(CC)c1cc(C)c2cc(NC(=O)c3ccccc3F)ccc2n1`, for which the “inhibition” value was 16.7% (inactive).
As for `N=C1c2ccccc2CN1c1ncccn1`, the “inhibition” value is 24.2% (inactive).
The value for `COCCCNc1c2c(nc3nnnn13)CCCC2` was -14.2% (inactive).
For `CCN(CC)S(=O)(=O)c1ccc(N2CCOCC2)c(C(=O)O)c1` the value was 10.2% (inactive).
Take `CCN(CC)CCOC(=O)c1cc(Cl)c(N)cc1OC`: the “inhibition” value was -7.05% (inactive).
The value for `COc1ccc(C(CC(=O)O)NC(=O)C2CCCCC2)cc1` (centres undefined) was -13.5% (inactive).
The value for `COc1ccc(CCNC(=O)Cn2c(=O)n(CC3CCCO3)c(=O)c3ccccc32)cc1OC` (centres undefined) was 6.95% (inactive); that for `COc1ccc(OC)c(-c2cc(C(=O)Nc3ccc(F)cc3F)no2)c1` was -17% (inactive); that for `Cc1nc(N2CCOCC2)c2c(C)c(C(=O)Nc3ccccc3C(F)(F)F)sc2n1` was -9.31% (inactive).
Turning to `O=C(Cn1nc(Cl)nc1Cl)c1ccc([N+](=O)[O-])cc1`, the “inhibition” value is 30.1% (inactive).
For `CC1CC(C)CN(S(=O)(=O)c2ccc3c(c2)oc(=O)n3CC(=O)N(C)Cc2ccccc2)C1` (centres undefined) the value was -12.7% (inactive).
Take `Cc1cc(=O)n2nc(N3CCCC(C(=O)NC4CCCCC4C)C3)sc2n1` (centres undefined): the “inhibition” value was -27.6% (inactive).
As for `Cc1nnc(SCC(=O)Nc2cc(S(=O)(=O)N3CCCC3)ccc2Cl)s1`, the “inhibition” value was 7.35% (inactive).
The value for `CCOc1ccc(S(=O)(=O)N2CCC(C(=O)NCCN3CCOCC3)CC2)cc1C` was -8.84% (inactive).

The values are drawn from PubChem BioAssay AID2384 (Southern Research Specialized Biocontainment Screening …, 2010).
